This is an account of results in PubChem BioAssay (NCI).

Compounds without any hit were thinned out: in the full panel of roughly 83,000, 20% have a hit.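 Note: values are percent growth. 100 is the growth of untreated cells, values between 100 and 0 indicate rising inhibition; between -100 and 0 indicates cell death.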 A number with no mark means an inactive call. The source made the active and inactive calls. How the source made its calls: active means growth percent below 10; inactive means the rest.

Among the test systems are SK-MEL-2 melanoma; EKVX NSCLC; SN12C renal; UO-31 renal; TK-10 renal; ACHN renal; CAKI-1 renal; A498 renal; CCRF-CEM leukemia; MOLT-4 leukemia; RPMI-8226 leukemia; OVCAR-8 ovarian; OVCAR-5 ovarian; OVCAR-4 ovarian; SK-OV-3 ovarian; IGROV1 ovarian; OVCAR-3 ovarian; HS 578T breast; NCI/ADR-RES ovarian; SR leukemia.
Common to all, as to assay: NCI-60 one-dose screen, 48 h (100 = growth as untreated, 0 = no growth, -100 = all killed)
Common to all, as to details: 10 µM unless noted

Regarding `CCC(C(=O)[C@@H](C)[C@@H](O)[C@H](C)[C@@H]1O[C@@H]([C@@H](CC)C(=O)ONC(=O)c2ccccc2)CC[C@@H]1C)[C@H]1O[C@]2(C=CC(=O)[C@]3(CC[C@@](C)([C@H]4CC[C@](O)(CC)[C@H](C)O4)O3)O2)[C@H](C)C[C@@H]1C` (stereo partly drawn), the growth is -4.05% (active) in the assay with SK-MEL-2 melanoma; 33.5% with EKVX NSCLC; -48.6% (active) in the assay with SN12C renal; -95.1% (active) in the assay on UO-31 renal; 52.8% in the assay with TK-10 renal; -47.3% (active) in the assay on ACHN renal. The growth in the assay on CAKI-1 renal is 16.5%; with A498 renal, 16.8%; with CCRF-CEM leukemia it was -11.2% (active); in the assay with MOLT-4 leukemia, -2.14% (active); with RPMI-8226 leukemia it was 7.88% (active); with OVCAR-8 ovarian, 12.2%. Also, the growth in the assay with OVCAR-5 ovarian is -4.48% (active); in the assay on OVCAR-4 ovarian it was 35.6%; with SK-OV-3 ovarian, 95.2%; with IGROV1 ovarian it was -76.2% (active); in the assay with OVCAR-3 ovarian it was -71.1% (active); in the assay on HS 578T breast, -2.36% (active). In addition, the growth with NCI/ADR-RES ovarian was 12.1%.

`C=C(CBr)[C@@H]1CC[C@]2(C(=O)O)CC[C@]3(C)[C@H](CC[C@@H]4[C@@]5(C)CCC(=O)C(C)(C)[C@@H]5CC[C@]43C)[C@@H]12`: the growth was 79.7% in the assay with SK-MEL-2 melanoma; 86.5% in the assay with EKVX NSCLC; 72.5% in the assay with SN12C renal; 56.2% in the assay with UO-31 renal; 112% in the assay with TK-10 renal; 81.4% in the assay with ACHN renal. Also, the growth in the assay on CAKI-1 renal is 82%; in the assay on A498 renal, 110%; with CCRF-CEM leukemia it was 50.3%; with MOLT-4 leukemia, 54.4%; in the assay on RPMI-8226 leukemia it was 42.3%; with OVCAR-8 ovarian, 84.2%. The growth in the assay with OVCAR-5 ovarian was 89.8%; in the assay with OVCAR-4 ovarian it was 75.3%; with SK-OV-3 ovarian, 121%; in the assay on IGROV1 ovarian it was 103%; with OVCAR-3 ovarian, 70.8%; in the assay on HS 578T breast, 92.2%. Moreover, the growth in the assay with NCI/ADR-RES ovarian is 83.4%.

`O=C(CN1CCOCC1)Nc1nc(-c2cc3ccccc3oc2=O)cs1`: the growth in the assay on SK-MEL-2 melanoma is 114%; with EKVX NSCLC it was 99%; in the assay with SN12C renal, 101%; in the assay with UO-31 renal it was 70.6%; with TK-10 renal, 154%; in the assay with ACHN renal, 93.1%. In addition, the growth in the assay with CAKI-1 renal is 82.4%; in the assay with A498 renal, 102%; in the assay with CCRF-CEM leukemia, 103%; in the assay with MOLT-4 leukemia, 104%; with SR leukemia, 102%; in the assay on RPMI-8226 leukemia it was 104%. The growth was 99.4% in the assay on OVCAR-8 ovarian; 102% in the assay on OVCAR-4 ovarian; 116% in the assay on SK-OV-3 ovarian; 87.9% in the assay with IGROV1 ovarian; 105% in the assay with OVCAR-3 ovarian; 92.8% in the assay on HS 578T breast. In addition, in the assay with NCI/ADR-RES ovarian, the growth was 103%.

Take `COc1cc2oc(-c3cccc(NC(=O)c4ccccc4)c3)cc(=O)c2c(OC)c1OC`: the growth is 76.8% with SK-MEL-2 melanoma; 103% in the assay on EKVX NSCLC; 76.2% in the assay with SN12C renal; 51% in the assay with UO-31 renal; 91.3% in the assay on TK-10 renal; 61.6% with ACHN renal. The growth with CAKI-1 renal is 87.2%; in the assay on A498 renal it was 59.4%; with CCRF-CEM leukemia, 45.7%; with MOLT-4 leukemia, 40.7%; in the assay on RPMI-8226 leukemia, 26.6%; with OVCAR-8 ovarian it was 61%. In addition, the growth with OVCAR-5 ovarian was 100%; with OVCAR-4 ovarian, 81.7%; in the assay on SK-OV-3 ovarian, 104%; with IGROV1 ovarian, 78.4%; with OVCAR-3 ovarian, 84.2%; with HS 578T breast, 97.2%. Besides, the growth in the assay on NCI/ADR-RES ovarian is 74.5%.

As to `Cc1cccc(CNc2c3ccccc3nc3ccccc23)c1`, the growth with SK-MEL-2 melanoma is 38%; in the assay on EKVX NSCLC, 44.5%; in the assay with SN12C renal it was 26.1%; in the assay with UO-31 renal, 14.7%; in the assay on TK-10 renal it was 38.4%; in the assay on ACHN renal, 15.8%. Further, the growth in the assay with CAKI-1 renal was 17.7%; in the assay with A498 renal, -2.22% (active); with CCRF-CEM leukemia it was 14.8%; in the assay with MOLT-4 leukemia, 2.32% (active); with RPMI-8226 leukemia, -20.4% (active); in the assay with OVCAR-8 ovarian, 20.3%. In addition, the growth was 35.8% in the assay with OVCAR-5 ovarian; 27.9% with OVCAR-4 ovarian; 45.3% in the assay with SK-OV-3 ovarian; 19.5% in the assay with IGROV1 ovarian; 30.8% in the assay with OVCAR-3 ovarian; 30.3% in the assay on HS 578T breast. Besides, the growth with NCI/ADR-RES ovarian is 25.7%.

As to `CCOC(=O)NC(C)C`, the growth in the assay on SK-MEL-2 melanoma was 114%; in the assay with EKVX NSCLC, 105%; with SN12C renal it was 100%; in the assay with UO-31 renal it was 81.5%; in the assay with TK-10 renal it was 115%; in the assay with ACHN renal, 100%. Moreover, the growth in the assay with CAKI-1 renal was 98.2%; with A498 renal it was 117%; in the assay with CCRF-CEM leukemia, 110%; in the assay with MOLT-4 leukemia it was 82.9%; in the assay on RPMI-8226 leukemia it was 113%; with OVCAR-8 ovarian, 103%. Also, the growth in the assay with OVCAR-5 ovarian is 90.5%; with OVCAR-4 ovarian it was 107%; in the assay with SK-OV-3 ovarian it was 117%; in the assay on IGROV1 ovarian it was 91.2%; in the assay on OVCAR-3 ovarian, 112%; in the assay with HS 578T breast, 111%. Also, the growth in the assay with NCI/ADR-RES ovarian is 93.5%.

Regarding `C/C(Cc1ccc(Cl)cc1)=C(\c1ccc(O)cc1)c1ccc(Cl)cc1`, the growth is 90.9% with SK-MEL-2 melanoma; 83.9% in the assay with EKVX NSCLC; 95.1% in the assay with SN12C renal; 85.1% in the assay on UO-31 renal; 95.3% in the assay with TK-10 renal; 99.5% with ACHN renal. The growth in the assay with CAKI-1 renal was 84.7%; in the assay on A498 renal it was 116%; in the assay with CCRF-CEM leukemia, 92.2%; in the assay with MOLT-4 leukemia, 81%; in the assay with SR leukemia, 80.5%; in the assay with RPMI-8226 leukemia it was 72.5%. Also, the growth in the assay on OVCAR-8 ovarian was 104%; with OVCAR-4 ovarian, 89.3%; in the assay on SK-OV-3 ovarian, 112%; in the assay with IGROV1 ovarian it was 96.8%; in the assay with OVCAR-3 ovarian it was 103%; in the assay with HS 578T breast, 99.6%. Besides, in the assay with NCI/ADR-RES ovarian, the growth was 100%.
